The source of these data is PubChem BioAssay (Tox21).

Unmarked numbers belong to inactive results. Results filed as inconclusive are left out. Active and inactive are the calls of the source. Unless noted, the call rests on the fitted dose curve; in most records, active means well fitted curve in the direction sought with a large enough effect in the repeat runs; inconclusive means weak or mixed curves; inactive means no such curve, though single readings can be large; an effect the other way counts as inactive or inconclusive.

The target of test [1] is Thyrotropin receptor (Homo sapiens) (UniProt P16473). Nature of the test: qHTS assay to identify small molecule antagonists of the thyroid stimulating hormone receptor (TSHR) signaling pathway (AID 1259385; calls by dose curve; further: on the % scale 0 is the no-effect control and ±100 the full control effect; nearly all actives have a fitted effect of over 20% in size). In outline: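 Antagonist mode: compound-treated TSHR-expressing HEK293 cells were stimulated with 1.5 ng/mL TSH (final) in presence of Ro20-1724 for 30 min at RT. HTRF cAMP detection after 1 h; each compound tested at 15 concentrations, triplicate.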

Test [2] in a line: qHTS assay to identify small molecule agonists of the estrogen receptor alpha (ER-alpha) signaling pathway in the presence of an antagonist - cell viability counter screen (AID 1259386).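 Further: cells exposed to compounds for 22 h at 37 °C before the viability read; nearly all actives have a fitted effect of over 30% in size.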 Further: potency means the concentration at half of the fitted maximal effect. The method, boiled down: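 Cytotoxicity was measured in parallel with the ERE-luciferase agonist screen, in the same wells. The cells were VM7Luc4E2, which endogenously express ER-alpha, and treatment was with compounds plus 10.0nM ICI-182,780 for 22hr.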
(In general: In qHTS, concentration-response curves come from the screen itself.)

The target in test [3] is Progesterone receptor (Homo sapiens) (UniProt P06401). Nature of the test: qHTS assay to identify small molecule agonists of the progesterone receptor (PR) signaling pathway (AID 1346784; calls by dose curve; further: on the % scale 0 is the no-effect control and ±100 the full control effect; nearly all actives have a fitted effect of over 30% in size). The method, boiled down: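 PR-UAS-bla HEK 293T cells carrying a UAS-driven beta-lactamase reporter were seeded in medium with 2% charcoal-stripped FBS, preincubated 6 hr at 37C, then exposed to compounds in DMSO for 16 hr; agonism was read by LiveBLAzer B/G FRET fluorescence.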

Test [4] has the same target. Nature of the test: qHTS assay to identify small molecule antagonists of the progesterone receptor (PR) signaling pathway (AID 1346795; active means well fitted inhibition curve with a large enough effect in the signal ratio in the repeat runs, not every such curve was filed as active; the % refers to the signal ratio; further: potency means the concentration at half of the fitted maximal effect). In outline: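 PR-UAS-bla HEK293T cells carrying a UAS-driven beta-lactamase reporter were plated in medium with 2% charcoal-stripped FBS and rested 6 hr at 37C. Compounds were added with 1 nM R5020 (final) for 16 hr, then FRET substrate loaded 2 hr at room temperature.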

Test [5] can be described thus: qHTS assay to identify small molecule antagonists of the progesterone receptor (PR) signaling pathway - cell viability counter screen (AID 1346798). Further: nearly all actives have a fitted effect of over 50% in size. Further: potency means the concentration at half of the fitted maximal effect. In outline:
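PR-UAS-bla HEK293T cells in medium with 2% charcoal-stripped FBS were treated with compounds plus R5020 for 16 hr at 37C. Cell viability was then read by CellTiter-Glo luminescence after 30 min at room temperature in the same wells.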

Test [6] is described as follows: qHTS assay to identify small molecule antagonists of the TGF-beta/Smad signaling pathway - cell viability counter screen (AID 1346824). Further: on the % scale 0 is the no-effect control and ±100 the full control effect; nearly all actives have a fitted effect of over 50% in size. The method, boiled down:
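Cytotoxicity counter-screen run in the same wells as the beta-lactamase Smad reporter read: CellTiter-Glo luminescence after 30 min at room temperature. HEK 293T SBE-bla cells had 5 hr compound exposure at 37 C with TGF-beta1 (0.25 ng/mL stock).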

A short description of test [7]: qHTS assay to identify small molecule agonists of the TGF-beta/Smad signaling pathway - cell viability counter screen (AID 1346829). Further: top concentration of the series differs between compounds; on the % scale 0 is the no-effect control and ±100 the full control effect; nearly all actives have a fitted effect of over 45% in size. The method, boiled down: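 Tox21 qHTS format: SBE-bla HEK 293T cells treated with DMSO-dissolved compounds for 5 hr; CellTiter-Glo luminescence after 30 min at room temperature.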
Test [8] can be described thus: qHTS assay to identify small molecule agonists of the TGF-beta/Smad signaling pathway (AID 1346859; active means well fitted activation curve with a large enough effect in the signal ratio in the repeat runs, not every such curve was filed as active; the % refers to the signal ratio; further: series mostly up to about 77 µM; on the % scale 0 is the no-effect control and ±100 the full control effect). The method, boiled down: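 HEK 293T cells stably carrying a beta-lactamase reporter driven by the Smad binding element were seeded overnight, exposed to DMSO-dissolved compounds for 5 hr at 37 C, 5% CO2, then loaded with FRET substrate for 2 hr at room temperature.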

Test [9] deals with Thyrotropin-releasing hormone receptor (Homo sapiens) (UniProt P34981). Nature of the test: qHTS assay to identify small molecule antagonists of the thyrotropin-releasing hormone receptor (TRHR) signaling pathway (AID 1346877; active means well fitted inhibition curve with a large enough effect in the repeat runs, not every such curve was filed as active; further: series mostly up to about 51 µM; on the % scale 0 is the no-effect control and ±100 the full control effect). The method, boiled down:
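Antagonism is measured as suppression of the calcium response to 1 nM TRH in TRHR-HEK293 cells that have been dye-loaded for 2 h at 37 °C after overnight plating. Each compound is tested at 15 concentrations in triplicate.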

Test [10] has the same target. Nature of the test: qHTS assay to identify small molecule agonists of the thyrotropin-releasing hormone receptor (TRHR) signaling pathway (AID 1346891; calls by dose curve; further: series mostly up to about 58 µM; on the % scale 0 is the no-effect control and ±100 the full control effect). In outline: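 TRHR-expressing HEK293 cells were plated 18 h at 37 °C/5% CO2, loaded with calcium dye 2 h at 37 °C, then given compound in DMSO; fluorescence was read kinetically for 3 min at 1 s intervals.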
A short description of test [11]: Human pregnane X receptor (PXR) small molecule agonists, qHTS cell viability counter screen (AID 1346977). Further: on the % scale 0 is the no-effect control and ±100 the full control effect; nearly all actives have a fitted effect of over 50% in size. In outline:
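PXR-Luc HepG2 cells in medium with 5% charcoal-stripped FBS were pre-incubated 5hr, then exposed to compounds for 24hr at 37C. Viability was read in the same wells by CellTiter-Fluor fluorescence, reagent added after 23hr with a 1hr incubation.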

Test [12] is described as follows: Caspase-3/7 induction in HepG2 cells by small molecules, qHTS assay (AID 1346978). Further: on the % scale 0 is the no-effect control and ±100 the full control effect; nearly all actives have a fitted effect of over 15% in size. In outline: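 Caspase-3/7 induction was measured by Caspase-Glo 3/7 luminescence (30 min, room temperature) after a 17 hr compound exposure of wild-type HepG2 cells seeded at 2,000 per well and pre-incubated 5 hr.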
Test [13] can be described thus: Caspase-3/7 induction in CHO-K1 cells by small molecules, qHTS assay (AID 1346980). Further: on the % scale 0 is the no-effect control and ±100 the full control effect; nearly all actives have a fitted effect of over 15% in size. In outline:
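Luminescent Caspase-Glo 3/7 read (30min, room temperature) quantified apoptosis induction. Cells were wild-type CHO-K1, treated with compound for 17hr at 37 C and 5% CO2.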

Test [14] can be described thus: Caspase-3/7 induction in HepG2 cells by small molecules, qHTS cell viability counter screen (AID 1346981). Further: series mostly up to about 92 µM; on the % scale 0 is the no-effect control and ±100 the full control effect; nearly all actives have a fitted effect of over 30% in size. The method, boiled down:
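Cell viability is measured as a cytotoxicity counter screen alongside the Caspase-Glo 3/7 readout in identical wells. Wild-type HepG2 cells are treated with test compounds for 16 hr at 37 C before CellTiter-Fluor addition and a 1-hr incubation.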

For test [15], the target named is Nuclear receptor subfamily 1 group I member 2 (Homo sapiens) (UniProt O75469). Nature of the test: Human pregnane X receptor (PXR) small molecule agonists, qHTS assay (AID 1346982). Further: nearly all actives have a fitted effect of over 35% in size. Further: potency means the concentration at half of the fitted maximal effect. On activation: on the % scale 0 is the no-effect control and ±100 the full control effect. In outline: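 Cells: HepG2 stably carrying PXR-Luc. Medium held 5% charcoal-stripped FBS. Compounds in DMSO added after 5 hr plating, incubated 24 hr, then luminescence quantified with ONE-Glo.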

Test [16] can be described thus: qHTS assay to identify small molecule agonists of the progesterone receptor (PR) signaling pathway - cell viability counter screen (AID 1346799; calls by dose curve; further: on the % scale 0 is the no-effect control and ±100 the full control effect; nearly all actives have a fitted effect of over 45% in size). The method, boiled down:
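PR-UAS-bla HEK293T cells, 3,000 per well in medium with 2% charcoal-stripped FBS, were preincubated 6 hr at 37C, then exposed to compounds for 16 hr; viability was read as CellTiter-Glo luminescence after 30 min at room temperature.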

Test [17] in a line: Caspase-3/7 induction in CHO-K1 cells by small molecules, qHTS cell viability counter screen (AID 1346979). Further: potency means the concentration at half of the fitted maximal effect; nearly all actives have a fitted effect of over 35% in size. The method, boiled down:
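Wild-type CHO-K1 cells were seeded at 1,500 per well, rested 5hr at 37 C, then exposed to compounds in DMSO. After 16hr, CellTiter-Fluor reagent was added and fluorescence read 1hr later as the viability measure.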

In test [18] the target is Nuclear receptor subfamily 1 group I member 2 (Rattus norvegicus) (UniProt Q9R1A7). Nature of the test: Rat pregnane X receptor (rPXR) activation by small molecules, qHTS assay (AID 1346983). Further: on the % scale 0 is the no-effect control and ±100 the full control effect; nearly all actives have a fitted effect of over 20% in size. The settings on record: rPXR luciferase reporter cells, One-Glo luminescence, 24 h; max activation: active compounds read high. In outline: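 Luminescent readout (One-Glo luciferase, 30 min room temperature) followed 24 hr compound treatment at 37 C of rPXR cells plated 2,000 per well and preincubated 5hr; qHTS format with compounds delivered in DMSO.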

Test [19] has as its target Nuclear receptor subfamily 1 group I member 2 (Homo sapiens) (UniProt O75469). Nature of the test: CYP3A4 induction through human pregnane X receptor (PXR) by small molecules, qHTS assay (AID 1346984). Further: on the % scale 0 is the no-effect control and ±100 the full control effect; nearly all actives have a fitted effect of over 40% in size. The method, boiled down:
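Quantitative HTS in DPX-2 cells, i.e. HepG2 transfected with PXR response element and CYP3A4-promoter luciferase. Compounds in DMSO incubated 24hr at 37C; then P450-Glo CYP3A4 substrate, 3uM final, 3hr; One-Glo luminescence.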

The target is the same in test [20]. Nature of the test: Human pregnane X receptor (PXR) activation by small molecules, qHTS assay (AID 1346985). Further: on the % scale 0 is the no-effect control and ±100 the full control effect; nearly all actives have a fitted effect of over 40% in size. In outline:
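DPX-2 cells (HepG2 co-transfected with a PXR response element and a CYP3A4-promoter luciferase construct) were seeded at 2,000 per well, rested 5 hr at 37C, then exposed to DMSO-dissolved compounds for 24 hr. Activation was read as luciferase luminescence.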

Sequence of Progesterone receptor (Homo sapiens) (P06401 whole entry, looked up): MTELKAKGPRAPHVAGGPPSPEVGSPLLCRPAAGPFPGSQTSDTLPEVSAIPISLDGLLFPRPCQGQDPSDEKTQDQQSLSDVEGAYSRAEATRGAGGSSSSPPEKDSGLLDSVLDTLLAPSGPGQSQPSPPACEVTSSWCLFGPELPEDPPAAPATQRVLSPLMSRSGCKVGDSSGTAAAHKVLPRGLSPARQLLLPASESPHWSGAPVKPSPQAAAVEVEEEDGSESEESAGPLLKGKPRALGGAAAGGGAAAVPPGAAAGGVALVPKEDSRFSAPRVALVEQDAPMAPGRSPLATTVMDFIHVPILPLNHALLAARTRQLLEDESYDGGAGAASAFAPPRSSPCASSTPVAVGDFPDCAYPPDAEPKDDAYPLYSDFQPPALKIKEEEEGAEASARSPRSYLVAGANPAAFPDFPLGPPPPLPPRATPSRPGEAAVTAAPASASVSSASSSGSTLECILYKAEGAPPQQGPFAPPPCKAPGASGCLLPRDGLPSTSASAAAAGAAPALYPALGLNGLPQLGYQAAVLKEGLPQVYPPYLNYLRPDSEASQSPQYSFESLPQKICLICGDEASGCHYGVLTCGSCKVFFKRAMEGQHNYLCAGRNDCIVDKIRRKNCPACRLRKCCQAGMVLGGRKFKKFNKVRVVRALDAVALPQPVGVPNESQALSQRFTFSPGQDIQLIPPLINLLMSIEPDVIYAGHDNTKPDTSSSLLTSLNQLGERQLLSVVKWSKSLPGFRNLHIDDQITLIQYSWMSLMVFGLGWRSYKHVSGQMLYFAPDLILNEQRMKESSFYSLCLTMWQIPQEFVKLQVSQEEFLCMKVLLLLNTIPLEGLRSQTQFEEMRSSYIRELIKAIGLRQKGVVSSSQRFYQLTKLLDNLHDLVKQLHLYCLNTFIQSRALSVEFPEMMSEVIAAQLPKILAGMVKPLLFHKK
Sequence of Nuclear receptor subfamily 1 group I member 2 (Homo sapiens) (O75469 whole entry, looked up): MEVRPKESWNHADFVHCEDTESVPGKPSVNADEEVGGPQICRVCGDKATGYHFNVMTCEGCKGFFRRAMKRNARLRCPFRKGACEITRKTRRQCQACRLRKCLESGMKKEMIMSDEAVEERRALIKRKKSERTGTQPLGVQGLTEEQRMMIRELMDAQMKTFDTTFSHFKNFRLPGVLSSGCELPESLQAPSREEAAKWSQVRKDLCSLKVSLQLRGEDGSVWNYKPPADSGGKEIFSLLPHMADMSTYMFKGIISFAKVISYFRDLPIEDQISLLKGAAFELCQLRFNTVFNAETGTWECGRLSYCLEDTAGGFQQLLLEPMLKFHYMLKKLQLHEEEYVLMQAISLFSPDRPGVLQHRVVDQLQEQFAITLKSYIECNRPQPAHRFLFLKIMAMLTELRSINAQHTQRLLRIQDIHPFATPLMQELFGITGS
Sequence of Thyrotropin-releasing hormone receptor (Homo sapiens) (P34981 whole entry, looked up): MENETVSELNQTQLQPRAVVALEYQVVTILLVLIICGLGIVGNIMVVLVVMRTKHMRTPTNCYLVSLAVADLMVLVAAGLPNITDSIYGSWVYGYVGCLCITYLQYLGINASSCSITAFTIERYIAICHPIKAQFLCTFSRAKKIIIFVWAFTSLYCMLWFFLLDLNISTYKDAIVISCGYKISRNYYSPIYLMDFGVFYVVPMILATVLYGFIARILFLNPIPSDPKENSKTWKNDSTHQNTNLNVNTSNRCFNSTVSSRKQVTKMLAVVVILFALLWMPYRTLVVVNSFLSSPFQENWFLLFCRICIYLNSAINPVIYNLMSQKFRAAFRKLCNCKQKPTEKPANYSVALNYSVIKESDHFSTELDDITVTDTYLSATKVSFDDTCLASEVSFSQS
Sequence of Thyrotropin receptor (Homo sapiens) (P16473 whole entry, looked up): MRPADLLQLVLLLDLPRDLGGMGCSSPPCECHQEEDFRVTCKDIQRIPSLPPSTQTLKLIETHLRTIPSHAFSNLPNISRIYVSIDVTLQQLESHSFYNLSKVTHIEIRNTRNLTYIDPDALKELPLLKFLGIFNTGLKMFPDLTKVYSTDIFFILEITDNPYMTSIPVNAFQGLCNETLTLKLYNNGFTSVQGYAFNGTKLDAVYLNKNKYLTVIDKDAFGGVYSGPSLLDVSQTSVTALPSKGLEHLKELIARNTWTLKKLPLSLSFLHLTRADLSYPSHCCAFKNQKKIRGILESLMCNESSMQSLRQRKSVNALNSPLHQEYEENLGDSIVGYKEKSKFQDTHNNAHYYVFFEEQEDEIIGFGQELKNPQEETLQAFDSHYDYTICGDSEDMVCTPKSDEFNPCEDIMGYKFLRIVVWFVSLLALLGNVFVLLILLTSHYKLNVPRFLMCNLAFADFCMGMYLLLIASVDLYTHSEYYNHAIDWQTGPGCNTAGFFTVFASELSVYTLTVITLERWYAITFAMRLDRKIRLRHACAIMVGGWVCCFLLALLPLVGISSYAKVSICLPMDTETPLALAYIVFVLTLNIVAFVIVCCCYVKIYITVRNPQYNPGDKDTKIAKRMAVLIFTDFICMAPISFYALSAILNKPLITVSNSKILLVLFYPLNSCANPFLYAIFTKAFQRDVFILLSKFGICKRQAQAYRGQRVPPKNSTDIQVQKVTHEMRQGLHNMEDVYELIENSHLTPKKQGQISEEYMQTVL
Sequence of Nuclear receptor subfamily 1 group I member 2 (Rattus norvegicus) (Q9R1A7 whole entry, looked up): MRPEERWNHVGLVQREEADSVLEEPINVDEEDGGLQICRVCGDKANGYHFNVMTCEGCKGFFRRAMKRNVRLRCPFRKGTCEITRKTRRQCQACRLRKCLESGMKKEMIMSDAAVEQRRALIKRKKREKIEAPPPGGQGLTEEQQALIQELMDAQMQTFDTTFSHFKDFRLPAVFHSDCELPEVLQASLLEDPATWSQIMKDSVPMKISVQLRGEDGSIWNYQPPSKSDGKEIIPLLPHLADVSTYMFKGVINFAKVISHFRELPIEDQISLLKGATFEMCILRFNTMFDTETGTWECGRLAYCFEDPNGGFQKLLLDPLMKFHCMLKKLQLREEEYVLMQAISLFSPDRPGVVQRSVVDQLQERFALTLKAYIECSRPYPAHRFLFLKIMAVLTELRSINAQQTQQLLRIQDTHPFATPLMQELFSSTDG

Take `SCCc1cnccn1`: the Potency result in test [1], in test [2], in test [3], in [7], in [8] and in test [11] was “inactive” in each case. In addition, the Potency entry in test [12], in test [14] and in [15] was “inactive” in each case. In addition, the Potency in test [4] was 43.3 µM (active); in test [5] it was 30.6 µM (active). In addition, the molecule was classed as inactive in test [6], in [9], in test [10] and in test [13].

As to `COc1ccc(-n2nc(C(F)F)cc2-c2ccc(S(C)=O)cc2)cc1` (stereo unspecified), the Potency result in test [1], in test [2], in test [3], in [5], in [16] and in test [7] was “inactive” in each case. Besides, the Potency result in [11], in test [12] and in test [14] was “inactive” each time. The call in test [6], in [9], in [10] and in test [13] was inactive. For the same molecule, in test [15], the Potency was 30.6 µM (active).

As for `CC[C@H]1OC(=O)[C@H](C)[C@@H](O[C@H]2C[C@@](C)(OC)[C@@H](O)[C@H](C)O2)[C@H](C)[C@@H](O[C@@H]2O[C@H](C)C[C@H](N(C)C)[C@H]2O)[C@](C)(O)C[C@@H](C)/C(=N\OCOCCOC)[C@H](C)[C@@H](O)[C@]1(C)O`, the Potency entry in [1], in test [3], in test [4], in [5], in [7] and in [8] was “inactive” in each case. For the same molecule, the Potency entry in test [12], in test [19] and in test [20] was “inactive” in each case. For the same molecule, the Potency is 7.19 µM (active) in test [2] and 28.6 µM (active) in test [17]. In addition, the result in test [6] and in test [13] was inactive. In addition, the max activation in [18] is 0.558%.

Regarding `CCCCCCCCCCCCCOS(=O)(=O)O`, the Potency result in test [1], in test [2], in test [3], in test [4], in test [7] and in test [8] was “inactive” throughout. The Potency entry in test [11], in [12], in test [14] and in [15] was “inactive” throughout. Further, the molecule was classed as inactive in [13].

Regarding `CCC(CO)(CO)[N+](=O)[O-]`, the Potency result in [1], in test [2], in [3], in [4], in test [5] and in [8] was “inactive” in each case. Besides, the Potency result in [11], in test [12] and in test [15] was “inactive” throughout. The outcome in [6] and in test [13] was inactive.

`CCOc1ncc(F)c(=O)[nH]1`: the Potency entry in [1], in test [2], in test [3], in test [4], in [5] and in test [8] was “inactive” each time. In addition, the Potency entry in [11], in test [12] and in test [15] was “inactive” throughout. Also, the outcome in [6], in [9], in [10] and in [13] was inactive.

`O=C(c1ccccc1)c1ccc(O)cc1`: the Potency result in test [1], in [2], in test [3], in test [5], in test [8] and in test [11] was “inactive” each time. Besides, the Potency result in test [12] and in test [14] was “inactive” throughout. Further, the Potency was 43.8 µM (active) in test [4] and 61.8 µM (active) in test [15]. Moreover, the molecule was classed as inactive in test [9], in test [10] and in [13].
